The record followed here is PubChem BioAssay AID1060 (Emory University Molecular Libraries Screening Center, 2008).

Potency and affinity values are given separately. Unmarked numbers belong to inactive results.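 Rule for the calls: active = fitted half-inhibition concentration at or below a set limit, with percent of control there at most 60; inactive = the rest.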

The target of the assay is Estrogen receptor beta (Homo sapiens) (UniProt Q92731). Nature of the assay: ERβ–SRC-3 coactivator interaction inhibitors, confirmation, orthogonal assay, biochemical, ELISA, streptavidin-HRP readout (AID 1060). The note with it: ERbeta-SRC-3 coactivator binding ELISA; series mostly up to 50 µM; percent of control: at the top concentration. In general terms: An ELISA detects its analyte on a solid surface through an enzyme-linked reagent.
Chain of Estrogen receptor beta (Homo sapiens) (Q92731 whole entry, looked up): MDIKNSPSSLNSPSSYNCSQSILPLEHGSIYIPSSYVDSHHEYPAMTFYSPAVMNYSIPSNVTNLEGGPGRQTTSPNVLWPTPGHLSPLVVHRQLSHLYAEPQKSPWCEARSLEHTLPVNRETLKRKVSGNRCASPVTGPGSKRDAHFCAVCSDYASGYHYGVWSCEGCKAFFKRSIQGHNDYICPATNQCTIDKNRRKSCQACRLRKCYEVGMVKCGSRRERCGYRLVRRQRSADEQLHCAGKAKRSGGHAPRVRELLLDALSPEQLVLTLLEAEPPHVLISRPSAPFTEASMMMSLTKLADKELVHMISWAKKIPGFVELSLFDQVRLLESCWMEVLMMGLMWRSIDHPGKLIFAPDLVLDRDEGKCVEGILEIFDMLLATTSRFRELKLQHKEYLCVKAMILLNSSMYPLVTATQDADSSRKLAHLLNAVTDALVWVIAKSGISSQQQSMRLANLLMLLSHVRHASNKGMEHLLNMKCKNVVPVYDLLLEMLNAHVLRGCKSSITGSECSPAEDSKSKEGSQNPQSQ
Take `CCC(=O)Nc1ccc(C(=O)Cn2nc(C(=O)O)c3ccccc3c2=O)cc1`: the “percent of control” value was 109%.
In the case of `COc1ccc2nc(-c3ccco3)c(-c3ccco3)nc2c1` it was 62.9%; in that of `CC1CC(C(F)(F)C(F)(F)F)n2nc(C(=O)O)cc2N1` (stereo unspecified), 114%; in that of `CCc1cc(=O)[nH]c(SCC(=O)Nc2ccc(C(=O)OC)cc2)n1`, 102%.
Then `COc1ccccc1-c1nnc2sc(-c3cnccn3)nn12`, with 97%; and `Cc1ccc(C(=O)CSC2=C(C#N)C(c3ccco3)CC(=O)N2)c(C)c1` (stereo unspecified), with 134%; and `COc1ccc(CCNC(=O)c2ccc3nc(-c4ccco4)c(-c4ccco4)nc3c2)cc1OC`, with 99.6%.
In the case of `CCC(=O)Nc1cccc(NC(C)=O)c1` it was 101%; in that of `NC(=O)c1cccc2c1C(=O)N(C1CCCCC1)C2`, 118%.
Take `Cc1cc(C)cc(OCC(=O)Nc2ccc(N3CCCC3)cc2)c1`: the “percent of control” value was 117%.
Turning to `COc1ccc2c(=O)c3c(=O)n(Cc4ccco4)c(-c4ccco4)nc3oc2c1`, the “percent of control” value was 131%.
In the case of `Cc1cc(-c2csc(N)n2)c(C)n1C` it was 97.3%.
In the case of `O=S(=O)(Nc1ncnc2sc3c(c12)CCC3)c1ccc2ccccc2c1` it was 131%.
In the case of `CSc1nc2c(c(=O)[nH]1)C(c1cccs1)C1=C(CCCC1=O)N2` (stereo unspecified) it was 132%; in that of `CCCNCC1COc2ccccc2O1` (stereo unspecified), 109%.
Regarding `Cc1sc2ncnc(NCc3ccco3)c2c1C`, the “percent of control” value is 141%.
